Rows were chosen to be rich in hits. Some 3.9% of all compounds tested hit in one or more screens of this group.
BoNT F protease: BoNT F light chain protease inhibition; Multiplex microsphere protease cleavage assay, flow cytometry; inhibition, % at 10 µM; 360,000 compounds, 0.22% hits; in the data active means inhibition above about 35%, passing the limit was not always enough; further: plate controls were buffer without enzyme for full effect and enzyme alone for no effect
Vc quorum ag: inducers of Vibrio cholerae quorum light production without autoinducers | V. cholerae BH1578 lux reporter, luminescence, 6 h | AID 588436 | 350,000 compounds, 0.16% hits | activation, % at 18.7 µM; in the data active means activation mostly above about 9.7%, no sharp cut-off
BoNT A protease: inhibitors of Botulinum neurotoxin A light chain protease; multiplex microsphere protease substrate cleavage, flow cytometry; inhibition, % at 10 µM; 360,000 compounds, 0.17% hits; AID 588499; further: plate controls were buffer without enzyme for full effect and enzyme alone for no effect
Anthrax LF prot: blocks Bacillus anthracis lethal factor protease; inhibition, % at 10 µM; AID 588501; multiplex microsphere protease cleavage assay, LF; 360,000 compounds, 0.12% hits; P15917; further: plate controls were buffer without enzyme for full effect and enzyme alone for no effect
Bead autofluor: compound fluorescence in toxin protease inhibitor counterscreen; compound autofluorescence counterscreen, microsphere flow cytometry; active compounds read high; 360,000 compounds, 3.1% hits; fluorescence intensity (concentration not given with the values); in the data active means fluorescence intensity above about 16000
MazF activator: activators of E. coli MazEF toxin-antitoxin RNase; P0AE70; FAM/BHQ RNA-DNA oligo cleavage fluorescence, 5 h; activation, % at 20 µM; 350,000 compounds, 0.32% hits; in the data active means activation above about 50%
Target sequence (P0AE70 whole entry, looked up): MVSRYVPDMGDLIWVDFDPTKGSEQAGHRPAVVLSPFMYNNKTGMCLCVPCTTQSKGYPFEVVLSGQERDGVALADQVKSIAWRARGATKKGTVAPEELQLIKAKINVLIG
* = called active by the depositor. Unless noted, no stated cut-off is given here; in the data, active means inhibition above about 30%; inconclusive means no clear call, values can overlap the other calls; inactive means below that.

Cc1cc2c(cc1C)NC(CC(=O)NCc1ccccc1)C(=O)N2 (centres undefined) was read as BoNT F protease 1.6, Vc quorum ag -0.9, BoNT A protease 1.5, Anthrax LF prot 1.7, Bead autofluor 23973* and MazF activator 10.0.
`O=C(NNC(=O)c1cccc2ccccc12)c1cccc(Br)c1` gave BoNT F protease -5.4, Vc quorum ag 1.0, BoNT A protease -0.2, Anthrax LF prot -2.4, Bead autofluor 3677 and MazF activator -5.5.
CN(C(=S)NC(=O)C1(C)CC1(Cl)Cl)c1ccccc1 (centres undefined) was read as BoNT F protease -3.6, Vc quorum ag inactive, BoNT A protease -0.1, Anthrax LF prot 0.7, Bead autofluor 23191* and MazF activator 13.6.
For CN(C)c1oc(-c2ccccc2)nc1C#N the results were BoNT F protease 1.1, Vc quorum ag inactive, BoNT A protease 0.0, Anthrax LF prot -4.4, Bead autofluor 22791* and MazF activator 1.9.
Screening CC(=O)c1ccc(OCC(=O)N(C)CC(=O)Nc2ccc(N3CCOCC3)cc2)cc1 returned Vc quorum ag inactive and MazF activator 2.8.
O=C(CCCn1c(=S)[nH]c2ccccc2c1=O)NC1CCCC1 was read as BoNT F protease -5.0, Vc quorum ag -3.5, BoNT A protease -2.1, Anthrax LF prot -0.2, Bead autofluor 16938* and MazF activator -5.9.
Screening NC(=O)C1CCN(S(=O)(=O)Cc2ccccc2Cl)CC1 returned BoNT F protease 0.7, Vc quorum ag -0.9, BoNT A protease -0.2, Anthrax LF prot 2.2, Bead autofluor 3406 and MazF activator -10.9.
O=C(COc1ccccc1Cl)N1CCN(c2ncccn2)CC1 was read as BoNT F protease -3.0, Vc quorum ag -0.1, BoNT A protease -2.4, Anthrax LF prot 0.9, Bead autofluor 22968* and MazF activator 2.3.
C1C2CC3C1C3C2=NN=C1C2CC3C(C2)C13 was read as BoNT F protease -2.6, Vc quorum ag -0.3, BoNT A protease 0.0, Anthrax LF prot -8.6 and Bead autofluor 3846.
O=C(O)C1CCN(Cc2cnn(-c3ccccc3)c2-n2cccc2)CC1 was read as BoNT F protease -2.5, Vc quorum ag -0.5, BoNT A protease 1.1, Anthrax LF prot 3.3, Bead autofluor 11092 and MazF activator 10.0.
`CCc1ccc(NC(=S)N(CCC(C)C)C2CCN(C(C)=O)CC2)cc1` gave BoNT F protease 0.1, Vc quorum ag -0.5, BoNT A protease -1.8, Anthrax LF prot -2.3, Bead autofluor 3507 and MazF activator -2.8.
`COc1ccc(C(=O)NCCCNC(=O)c2cnccn2)cc1Br` gave BoNT F protease -9.3, Vc quorum ag -0.7, BoNT A protease -0.1, Anthrax LF prot 0.8, Bead autofluor 3812 and MazF activator 3.0.
COc1ccc(NC(=O)COC(=O)c2ccc(OCc3c(C)noc3C)cc2)cc1OC was read as BoNT F protease -0.7, Vc quorum ag -5.3, BoNT A protease -0.8, Anthrax LF prot 1.9, Bead autofluor 21341* and MazF activator -3.7.
For CCN(C(C)=O)c1nc(CSc2nnc(NC(C)C)s2)cs1 the results were BoNT F protease 2.1, Vc quorum ag inactive, BoNT A protease inconclusive, Anthrax LF prot 0.1, Bead autofluor 19610* and MazF activator 0.2.
`COc1ccc(-c2c3c(=O)n(C)c(=O)n(C)c3cn2-c2ccccc2)cc1` gave BoNT F protease -11.8, Vc quorum ag inactive, BoNT A protease -0.2, Anthrax LF prot -1.4, Bead autofluor 2852 and MazF activator 1.8.
Screening CC(C)NC(=O)c1cccc2c(-c3ccc(F)c(F)c3)coc12 returned BoNT F protease 2.2, Vc quorum ag -0.5, BoNT A protease -0.1, Anthrax LF prot -1.8 and Bead autofluor 3777.
Screening CC(O)(CS(=O)(=O)Cc1ccccc1)C(=O)Nc1cccc(C(F)(F)F)c1 (centres undefined) returned BoNT F protease 1.1, Vc quorum ag -0.5, BoNT A protease 0.7, Anthrax LF prot 0.2, Bead autofluor 20560* and MazF activator 0.6.
Cc1ccccc1-c1nc(CN2CCC(C(=O)NCc3cccnc3)CC2)c(C)o1 was read as BoNT F protease -2.7, Vc quorum ag inactive, BoNT A protease inconclusive, Anthrax LF prot -7.6, Bead autofluor 22517* and MazF activator -5.8.

Source: PubChem
